Data taken from PubChem BioAssay.
Unmarked numbers belong to inactive results. How the calls were made is not given here.

Target: Pantothenate synthetase (Mycobacterium tuberculosis (strain ATCC 25618 / H37Rv)) (UniProt P9WIL5)
Assay: Recombinant Mtb pantothenate synthetase (PanC) inhibitors, coupled enzyme, confirmatory (AID 375);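 further: 0% = full reaction with vehicle and 100% = no enzyme background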
Details: coupled enzyme assay; at 10 µM, active compounds read high

Pantothenate synthetase (Mycobacterium tuberculosis (strain ATCC 25618 / H37Rv)), sequence (P9WIL5 whole entry, looked up): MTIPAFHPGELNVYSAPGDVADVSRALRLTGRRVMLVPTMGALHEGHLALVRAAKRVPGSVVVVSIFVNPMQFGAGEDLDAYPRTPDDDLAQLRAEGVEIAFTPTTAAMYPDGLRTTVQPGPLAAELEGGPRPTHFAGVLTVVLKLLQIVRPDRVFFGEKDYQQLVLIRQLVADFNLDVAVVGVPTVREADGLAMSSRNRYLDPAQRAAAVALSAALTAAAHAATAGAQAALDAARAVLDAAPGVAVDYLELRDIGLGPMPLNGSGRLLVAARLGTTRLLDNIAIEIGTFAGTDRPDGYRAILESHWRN

| Compound | inhibition |
| --- | --- |
| O=C(c1ccc(-c2ccccc2)cc1)N1CCN(c2ncccn2)CC1 | 8% |
| COCC(=O)n1nc(NCc2ccc(OC)cc2)nc1NCc1ccc(OC)cc1 | 0% |
| CC(=O)NC(C)c1nc2ccccc2n1C(C)C (stereo not drawn) | 6% |
| CC(C)Cc1nnc(NS(=O)(=O)c2ccc(Cl)cc2)s1 | 0% |
| O=C(O)CCn1c(SCc2ccccc2)nc2ccccc21 | 0% |
| Cc1nnc(SCC(=O)Nc2cc(C(F)(F)F)ccc2N2CCOCC2)o1 | 0% |
| Cn1nnnc1SCc1cn2cccnc2n1 | 0% |
| CCn1c(SCC(=O)Nc2cc(NC(C)=O)ccc2OC)nnc1-c1ccccn1 | 2% |
| COc1ccc(OC)c(S(=O)(=O)NCCC2=CCCCC2)c1 | 6% |
| CN(CC(=O)Nc1ccc(F)c(Cl)c1)S(=O)(=O)c1cccc2nsnc12 | 0% |
| CCc1nnc(NC(=O)C2CCN(c3nccc(C)n3)CC2)s1 | 8% |
| N#Cc1nc(-c2ccco2)oc1N1CCN(c2cccc(Cl)c2)CC1 | 6% |
| c1ccc(Cc2ccc(OCCn3cncn3)cc2)cc1 | 0% |
| Cc1ccsc1C1C2=C(CCCC2=O)Nc2ncnn21 (stereo not drawn) | 0% |
| COC(=O)c1ccc(C(=O)OC)c(NC(=O)Nc2ccc3c(c2)OCO3)c1 | 0% |
| CC(Oc1ccccc1)C(=O)Nc1ccc(S(=O)(=O)NCC2CCCO2)cc1 (stereo not drawn) | 1% |
| CCOC(=O)C(NC(C)=O)(Nc1ccc(S(=O)(=O)Nc2nccs2)cc1)C(F)(F)F (stereo not drawn) | 3% |
| COCCn1nnnc1C(c1cc2cc(OC)ccc2[nH]c1=O)N1CCC(Cc2ccccc2)CC1 (stereo not drawn) | 3% |
